The values that follow come from paper PMC5540273 (PLoS ONE, 2017).

Among the test systems are ERN1; FER; FES; FGFR1; FGFR2; FGFR3; FGFR4; FGR; FLT1; FLT3-autoinhibited; FLT3; FLT4; FRK; FYN; GAK.
Common to all, as to details: concentration: 1 μM, replicates: in singlicate; n = 1
The test system of a further assay is T1, ERK4.
T1 construct: gene MAPK4

In a further assay the test system is T2, ERK5.
T2 construct: gene MAPK7

For another assay, the system named is T3, ERK8.
T3 construct: gene MAPK15

For a further assay, the system named is T4, FAK.
T4 construct: gene PTK2

A further assay deals with T5, GCN2(Kin.Dom.2,S808G).
T5 construct: gene EIF2AK4

Molecules are shown by their SMILES.
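Note: KINOMEscan kinase panel screen.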

With `Clc1cccc(-c2nc(Nc3ccncc3)c3ccccc3n2)c1` [GW873004], the “%Inh” value with ERK4 turned out to be 0%; with ERK5, 0%; with ERK8, 23%; in the assay with ERN1 it was 0%; with FAK, 11%; with FER, 16%. Also, the “%Inh” value in the assay with FES worked out at 16%; in the assay with FGFR1, 37%; with FGFR2, 11%; in the assay with FGFR3, 0%; in the assay on FGFR4 it was 0%; in the assay with FGR it was 55%. For the same compound, the “%Inh” value in the assay with FLT1 worked out at 34%; in the assay with FLT3-autoinhibited it was 0%; with FLT3, 17%; with FLT4, 52%; in the assay with FRK, 29%; in the assay with FYN, 0%. For the same compound, the “%Inh” value with GAK is on record as 3%; in the assay on GCN2(Kin.Dom.2,S808G) it was 0%.
Regarding `O=C(CCO)NCCn1ccc2ncnc(Nc3ccc(Oc4cccc(C(F)(F)F)c4)c(Cl)c3)c21`, the “%Inh” value turned out to be 0% with ERK4; 5% in the assay on ERK5; 0% in the assay with ERK8; 0% in the assay with ERN1; 0% in the assay with FAK; 0% with FER. For the same compound, the “%Inh” value with FES is on record as 0%; with FGFR1 it was 0%; in the assay with FGFR2, 0%; with FGFR3, 0%; in the assay on FGFR4, 0%; in the assay on FGR it was 5%. In addition, the “%Inh” value in the assay with FLT1, in the assay with FLT3-autoinhibited, with FLT3, with FLT4, with FRK and with FYN was 0% throughout. The “%Inh” value with GAK and with GCN2(Kin.Dom.2,S808G) was 0% throughout.
`O=C(Nc1n[nH]c2nc(-c3ccco3)c(Br)cc12)c1ccc(CN2CCCC2)cc1.O=C(O)[C@H](O)[C@@H](O)C(=O)O` [SB-742352]: the “%Inh” value is on record as 0% in the assay with ERK4; 0% with ERK5; 0% with ERK8; 0% in the assay on ERN1; 0% in the assay on FAK; 4% in the assay with FER. Also, the “%Inh” value in the assay with FES was 0%; in the assay on FGFR1, 0%; in the assay with FGFR2 it was 0%; with FGFR3 it was 1%; in the assay with FGFR4, 0%; with FGR, 3%. Moreover, the “%Inh” value in the assay with FLT1 is reported as 34%; in the assay on FLT3-autoinhibited it was 51%; in the assay on FLT3, 95%; with FLT4, 1%; with FRK it was 0%; in the assay on FYN, 0%. Besides, the “%Inh” value with GAK and in the assay with GCN2(Kin.Dom.2,S808G) was 0% throughout.
In the case of `Nc1nc(-c2ccc3c(N)n[nH]c3c2)cc(N2CCC[C@@H](C(=O)Nc3ccccc3)C2)n1.O=C(O)C(F)(F)F.O=C(O)C(F)(F)F` [GSK2288359], the “%Inh” value is given as 16% in the assay on ERK4; 0% in the assay with ERK5; 0% with ERK8; 23% in the assay with ERN1; 0% in the assay on FAK; 0% with FER. The “%Inh” value in the assay on FES is reported as 0%; in the assay on FGFR1 it was 0%; in the assay on FGFR2, 0%; in the assay on FGFR3, 7%; in the assay with FGFR4 it was 8%; with FGR, 15%. Also, the “%Inh” value in the assay on FLT1 worked out at 6%; in the assay on FLT3-autoinhibited, 29%; in the assay with FLT3, 0%; with FLT4, 0%; in the assay on FRK, 0%; in the assay with FYN, 38%. In addition, the “%Inh” value in the assay with GAK and in the assay on GCN2(Kin.Dom.2,S808G) was 0% throughout.
Turning to `Cn1ccc2ncnc(Oc3ccc(NC(=O)Nc4cccnc4)c(Cl)c3)c21`, the “%Inh” value was 0% with ERK4; 5% with ERK5; 0% in the assay with ERK8; 37% in the assay on ERN1; 0% with FAK; 0% with FER. Also, the “%Inh” value in the assay on FES is given as 16%; in the assay on FGFR1, 0%; in the assay on FGFR2, 0%; in the assay with FGFR3, 0%; in the assay on FGFR4, 0%; with FGR, 0%. For the same compound, the “%Inh” value is given as 2% in the assay with FLT1; 0% with FLT3-autoinhibited; 0% in the assay on FLT3; 37% in the assay on FLT4; 0% in the assay with FRK; 0% in the assay with FYN. For the same compound, the “%Inh” value with GAK and with GCN2(Kin.Dom.2,S808G) was 0% in each case.
Turning to `CCn1c(-c2ccncc2)nc2cnccc21` [SB-735216], the “%Inh” value in the assay with ERK4 is 3%; in the assay on ERK5 it was 8%; with ERK8, 0%; in the assay with ERN1, 5%; with FAK, 9%; with FER, 0%. The “%Inh” value stood at 3% in the assay with FES; 0% in the assay on FGFR1; 0% with FGFR2; 17% in the assay with FGFR3; 11% with FGFR4; 3% with FGR. Also, the “%Inh” value in the assay with FLT1 amounted to 4%; in the assay with FLT3-autoinhibited, 20%; in the assay with FLT3, 15%; with FLT4, 5%; in the assay with FRK, 0%; in the assay with FYN, 19%. Further, the entries for the “%Inh” value with GAK and with GCN2(Kin.Dom.2,S808G) were 13% and 12%, respectively.
For the compound `CC(=O)Nc1n[nH]c2ncc(-c3ccccc3)cc12` [SB-548492], the “%Inh” value came out at 0% with ERK4; 0% in the assay with ERK5; 60% with ERK8; 0% in the assay on ERN1; 0% in the assay with FAK; 4% in the assay on FER. Also, the “%Inh” value in the assay on FES amounted to 25%; in the assay on FGFR1, 4%; in the assay on FGFR2, 0%; with FGFR3, 10%; in the assay with FGFR4, 0%; in the assay on FGR it was 16%. The “%Inh” value in the assay on FLT1 came out at 25%; with FLT3-autoinhibited, 47%; in the assay on FLT3, 74%; in the assay on FLT4, 0%; in the assay with FRK, 0%; in the assay on FYN, 0%. Also, the “%Inh” value with GAK is reported as 31%; in the assay with GCN2(Kin.Dom.2,S808G), 27%.
`Nc1n[nH]c2nnc(-c3ccccc3)cc12` [SB-517389]: the “%Inh” value is listed as 30% in the assay with ERK4; 0% in the assay on ERK5; 18% in the assay on ERK8; 3% in the assay on ERN1; 0% in the assay with FAK; 0% in the assay with FER. For the same compound, the “%Inh” value was 0% in the assay with FES; 0% in the assay on FGFR1; 5% in the assay with FGFR2; 11% with FGFR3; 14% in the assay on FGFR4; 29% with FGR. Moreover, the “%Inh” value with FLT1 is reported as 12%; with FLT3-autoinhibited it was 1%; with FLT3 it was 0%; in the assay on FLT4, 0%; in the assay with FRK it was 6%; in the assay on FYN, 28%. Moreover, the “%Inh” value in the assay on GAK and with GCN2(Kin.Dom.2,S808G) was 10% in each case.
`Cn1cc(-c2ccc3c(c2)CCN3C(=O)Cc2cccc(C(F)(F)F)c2)c2c(N)ncnc21` [GSK2606414]: the “%Inh” value with ERK4 is reported as 7%; in the assay with ERK5 it was 0%; with ERK8, 23%; with ERN1, 21%; in the assay with FAK, 0%; with FER, 0%. For the same compound, the “%Inh” value with FES was 0%; with FGFR1, 20%; in the assay on FGFR2, 0%; in the assay on FGFR3, 0%; in the assay on FGFR4 it was 0%; in the assay with FGR, 0%. The “%Inh” value in the assay on FLT1 is given as 31%; in the assay on FLT3-autoinhibited, 3%; in the assay on FLT3, 28%; in the assay with FLT4, 22%; in the assay with FRK, 0%; in the assay with FYN, 13%. Besides, the entries for the “%Inh” value in the assay on GAK and with GCN2(Kin.Dom.2,S808G) were 3% and 5%, respectively.
For `COC(=O)c1cccc(NC(=O)NCCNc2ccnc(Nc3ccc(F)cc3)n2)c1` [GSK1379883], the “%Inh” value in the assay with ERK4 is 4%; in the assay with ERK5, 0%; with ERK8, 0%; with ERN1 it was 21%; in the assay on FAK it was 0%; in the assay with FER, 19%. The “%Inh” value is listed as 7% with FES; 0% with FGFR1; 43% in the assay on FGFR2; 15% in the assay on FGFR3; 0% in the assay on FGFR4; 9% in the assay with FGR. For the same compound, the “%Inh” value in the assay on FLT1 is 28%; in the assay with FLT3-autoinhibited it was 0%; with FLT3 it was 0%; in the assay on FLT4, 17%; with FRK it was 1%; with FYN it was 0%. The “%Inh” value is 0% with GAK and 6% in the assay with GCN2(Kin.Dom.2,S808G).
